Test systems include NCI-H23 lung; NCI-H226 lung; NCI-H322M lung; HOP-62 NSCLC; NCI-H460 lung; HOP-92 NSCLC; NCI-H522 lung; A549/ATCC NSCLC; 786-0 renal; COLO 205 colon.
What all share (experiment): NCI-60 one-dose screen, 48 h (100 = growth as untreated, 0 = no growth, -100 = all killed)
Holding throughout (conditions): 10 µM unless noted

These results are taken from PubChem BioAssay (NCI).

This is part of a sample that, as a whole, favours compounds with a hit. Of some 83,000 tested, about 20% had one in any assay.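 48-hour exposure, single concentration, 96-well plates; percent growth endpoint where 0 means no net growth. Active: below 10.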 Unmarked numbers belong to inactive results. Activity calls are given as the source filed them.

`COc1ccc(Nc2c3c4c(cccc4[nH]c2=O)C(=O)c2ccccc2-3)cc1`: the growth with NCI-H23 lung is 4.11% (active); in the assay with NCI-H226 lung, 17%; with NCI-H322M lung, 24.9%; with HOP-62 NSCLC, 28%; with NCI-H460 lung, -44.4% (active); in the assay on HOP-92 NSCLC, 15.5%. Further, the growth with NCI-H522 lung is -20.4% (active); in the assay with A549/ATCC NSCLC it was 20.6%; in the assay with 786-0 renal, 12.1%; in the assay with COLO 205 colon, -64.5% (active).
`O=C1/C(=C/c2ccc(OCCCOc3ccc(Cl)cc3)cc2)N=C2SCCCN12`: the growth was 49.7% in the assay with NCI-H23 lung; 86.4% in the assay with NCI-H226 lung; 103% with NCI-H322M lung; 99.1% in the assay with HOP-62 NSCLC; 98.1% in the assay with NCI-H460 lung; 92.5% with HOP-92 NSCLC. Moreover, the growth was 34.6% with NCI-H522 lung, 73.4% with A549/ATCC NSCLC, 82.1% in the assay on 786-0 renal and 78.2% in the assay on COLO 205 colon.
Regarding `c1ccc(-c2c(-c3ccccc3)[n+](Cc3ccc4ccccc4c3)c(-c3ccc(-c4nc5ccccc5s4)cc3)n2Cc2ccc3ccccc3c2)cc1`, the growth was -82.1% (active) in the assay with NCI-H23 lung; -79.2% (active) in the assay with NCI-H226 lung; -92.1% (active) in the assay with NCI-H322M lung; -90% (active) in the assay on HOP-62 NSCLC; -67.3% (active) with NCI-H460 lung; -85.4% (active) with HOP-92 NSCLC. The growth is -81.3% (active) with NCI-H522 lung, -77.1% (active) in the assay with A549/ATCC NSCLC, -75.4% (active) with 786-0 renal and -86.1% (active) in the assay on COLO 205 colon.
For the compound `O=C(N=Nc1c(O)[nH]c2ccccc12)c1cc(-c2ccccc2)on1`, the growth in the assay on NCI-H23 lung was 95.8%; in the assay with NCI-H226 lung it was 96.8%; in the assay with NCI-H322M lung it was 111%; in the assay on HOP-62 NSCLC it was 102%; in the assay on NCI-H460 lung, 102%; in the assay with HOP-92 NSCLC, 96.2%. Besides, the growth was 90.7% in the assay on NCI-H522 lung, 107% with A549/ATCC NSCLC, 104% in the assay on 786-0 renal and 122% in the assay on COLO 205 colon.
Turning to `CCC#CC[C@H](O)C/C=C1/C(=O)C=C[C@@H]1C/C=C\CCCC(=O)OC`, the growth is -13.4% (active) with NCI-H23 lung; -62.8% (active) with NCI-H226 lung; 48.1% with NCI-H322M lung; -8.26% (active) with HOP-62 NSCLC; -34.6% (active) with NCI-H460 lung; 35.8% in the assay on HOP-92 NSCLC. The growth in the assay on NCI-H522 lung is -90.1% (active); in the assay with A549/ATCC NSCLC it was 32.6%; in the assay with 786-0 renal, -28.3% (active); with COLO 205 colon, -23% (active).
`Cc1cc(N2CCN(c3ccnc4cc(Cl)ccc34)CC2)nc(NC2CCCCC2)n1`: the growth in the assay on NCI-H23 lung is 29.9%; in the assay on NCI-H226 lung, 64.4%; in the assay on NCI-H322M lung it was 58.5%; in the assay with HOP-62 NSCLC, 29.6%; in the assay with NCI-H460 lung it was 1.4% (active); in the assay on HOP-92 NSCLC, 20.4%. In addition, the growth is 50.2% with NCI-H522 lung, 34% with A549/ATCC NSCLC, 37.9% in the assay with 786-0 renal and -48.4% (active) in the assay with COLO 205 colon.
Turning to `O=C1OCC2=C1C(c1ccncc1)c1cc3c(cc1N2CCO)OCO3` (stereo not given), the growth in the assay on NCI-H23 lung was 99.6%; in the assay on NCI-H226 lung it was 102%; in the assay on NCI-H322M lung it was 98.3%; in the assay on HOP-62 NSCLC, 93.5%; in the assay with NCI-H460 lung it was 101%; in the assay with HOP-92 NSCLC, 87.6%. The growth in the assay on NCI-H522 lung was 91.2%; in the assay on A549/ATCC NSCLC, 98.9%; in the assay on 786-0 renal it was 112%; in the assay on COLO 205 colon it was 53.1%.
Consider `O=C(Cc1ccc(/C=C/C(=O)c2ncc[nH]2)cc1)Nc1ccc(F)cc1`, for which the growth was 24.2% in the assay with NCI-H23 lung; 61.3% with NCI-H226 lung; 33.3% in the assay on NCI-H322M lung; 20.5% in the assay with HOP-62 NSCLC; 1.46% (active) in the assay on NCI-H460 lung; 69.7% in the assay on HOP-92 NSCLC. Besides, the growth is 22.2% in the assay with NCI-H522 lung, 25.6% in the assay on A549/ATCC NSCLC, 23.7% with 786-0 renal and 20.5% in the assay with COLO 205 colon.
Regarding `CC[C@]1(O)C[C@@H]2CN(CCc3c([nH]c4ccccc34)[C@@](C(=O)OC)(c3cc4c(cc3OC)N(C)[C@H]3[C@@](O)(C(N)=O)[C@H](O)[C@]5(CC)[C@@H]6C[C@@H]6CN6CC[C@]43[C@@H]65)C2)C1`, the growth was 32.7% in the assay on NCI-H23 lung; 44.2% in the assay on NCI-H226 lung; 55.4% in the assay on NCI-H322M lung; 24.1% in the assay with HOP-62 NSCLC; 8.06% (active) in the assay on NCI-H460 lung; 19.3% in the assay with HOP-92 NSCLC. In addition, the growth was -32.3% (active) in the assay on NCI-H522 lung, 12.7% in the assay with A549/ATCC NSCLC, 18% with 786-0 renal and -44.3% (active) in the assay with COLO 205 colon.
Regarding `COC(=O)c1cccc(NC(=O)c2ccc(-c3cccc(N)c3)o2)c1`, the growth in the assay on NCI-H23 lung was 97.5%; in the assay on NCI-H226 lung it was 85.8%; in the assay with NCI-H322M lung it was 101%; with HOP-62 NSCLC it was 104%; with NCI-H460 lung, 102%; with HOP-92 NSCLC, 106%. The growth in the assay on NCI-H522 lung was 81.8%; with A549/ATCC NSCLC, 100%; in the assay with 786-0 renal it was 109%; in the assay on COLO 205 colon, 112%.
In the case of `CNc1ccc(-c2cc(=O)oc3ccc(Cl)cc23)cc1`, the growth with NCI-H23 lung was 18.5%; in the assay with NCI-H226 lung it was 48.1%; in the assay on NCI-H322M lung it was 54.4%; with HOP-62 NSCLC it was 26.2%; in the assay on NCI-H460 lung, 6.78% (active); in the assay on HOP-92 NSCLC, 37.3%. In addition, the growth in the assay with NCI-H522 lung is -25.3% (active); in the assay with A549/ATCC NSCLC, 10.1%; with 786-0 renal, 37.3%; in the assay on COLO 205 colon, -15.1% (active).
On to `NC(=NC1C2CC3CC(C2)CC1C3)Nc1ccc(I)cc1` (stereo not given), for which the growth is 15.4% in the assay with NCI-H23 lung; 84.7% in the assay with NCI-H226 lung; 15.7% with NCI-H322M lung; 12.9% in the assay with HOP-62 NSCLC; 55.2% with NCI-H460 lung; 31.1% with HOP-92 NSCLC. For the same compound, the growth was 42.4% with NCI-H522 lung, 26.1% in the assay on A549/ATCC NSCLC, 61% in the assay on 786-0 renal and -70.3% (active) in the assay with COLO 205 colon.
Take `CC1=C[C@H]2c3c(c(O)c(O)c4oc5cc(O)ccc5c(=O)c34)[C@H](c3cc(O)c(O)c4oc5cc(O)ccc5c(=O)c34)[C@H]2C(C)(C)C1`: the growth was 15.8% in the assay with NCI-H23 lung; 26.3% with NCI-H226 lung; 63.6% in the assay with NCI-H322M lung; 39.8% in the assay on HOP-62 NSCLC; 0.208% (active) in the assay with NCI-H460 lung; -9.21% (active) in the assay with HOP-92 NSCLC. The growth is 13.7% in the assay on NCI-H522 lung, 13.1% with A549/ATCC NSCLC, 47.9% in the assay with 786-0 renal and 46.6% in the assay with COLO 205 colon.
